# Results published in PubChem BioAssay AID598 (SRMLSC, 2007).
# Hit rate of the full screen: of about 85,000 compounds, about 5,100 (6%) were called active.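 How the source made its calls: active means viability at or below 40%; inactive means viability above 40%.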 What follows is part of a selection rich in actives, with near analogues and random picks from the rest.
# Assay: proliferation blockers of H69AR lung cancer cells, primary screen, cell-based, human, 86K library (AID 598);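 further: multidrug resistant small cell line overexpressing MRP-1 efflux transporter; 100% = mean luminescence of untreated control wells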
# Details: H69AR lung tumor viability, ATP luminescence, 72 h; at 10 µM; active compounds read low
row,Compound,viability
1,CCC(C(=O)NC1CCCC1)N(C(=O)c1snc(C(N)=O)c1N)c1ccc2c(c1)OCCO2 (configuration not stated),33.1% (active)
2,CSc1nc(N)c(C#N)c(-c2ccccc2Cl)c1C#N,21.8% (active)
3,COC(=O)Nc1ncc(CN2CCCCC2)s1,92.5% (inactive)
4,CCN1CCCC1Cn1cnc2c([nH]c3cc(OC)ccc32)c1=O (configuration not stated),79.9% (inactive)
5,Cc1cc(=O)oc2cc(NC(=O)C3CC(=O)N(Cc4ccccc4)C3)ccc12 (configuration not stated),96.1% (inactive)
6,COc1cc(OC)c(NC(=O)c2ccc(Br)o2)cc1Cl,58.5% (inactive)
7,O=C(CC(NCCN1CCOCC1)C(=O)O)Nc1cccc(Cl)c1 (configuration not stated),94.2% (inactive)
8,Cn1cnc([N+](=O)[O-])c1Nc1ccccc1O,100% (inactive)
9,Cc1cc2nc(C)n(CCCNC(=O)Nc3ccccc3)c2cc1C,91.7% (inactive)
10,CCOC(=O)N1CCN(C(=O)c2cc3c(-c4ccc(Cl)cc4)nn(C)c3s2)CC1,31.4% (active)
11,Cc1nc2cc(NC(=O)NCc3ccccc3)ccc2o1,95.1% (inactive)
12,COc1ccc(C2CC(c3cccs3)=Nc3ccccc3S2)cc1OC (configuration not stated),20.8% (active)
13,Cc1cc(C)n(C(=O)CCNC(=O)c2ccccc2Cl)n1,104% (inactive)
14,CC(C)(C)n1nnnc1C(c1ccc(Cl)cc1)N1CCSCC1 (configuration not stated),82.5% (inactive)
15,CCOC(=O)c1ccc(-n2c(C)nc3c(cnn3-c3ccccc3C)c2=O)cc1,96.7% (inactive)
16,CCOC(=O)C1CCc2nc3ccccc3c(=O)n21 (configuration not stated),96.6% (inactive)
17,COc1ccc(C)cc1N(C)C(=O)c1coc(=O)c2ccccc12,94.7% (inactive)
18,Fc1ccc2nc(N3CCCCC3)sc2c1,90% (inactive)
19,O=C(CSCc1ccc(Cl)cc1)N1CCCCC1,93.6% (inactive)
20,CCOc1ccc(Cn2nnc(C(=O)Nc3ccc(OC)cc3OC)c2N)cc1,76.9% (inactive)
21,COC(=O)c1cc(NC(=O)C2C3C=CC(C3)C2C(=O)O)cc(C(=O)OC)c1 (configuration not stated),94.8% (inactive)
22,COC(=O)CSc1nc2c(c(C3CC=CCC3)c1C#N)CCC2 (configuration not stated),65.3% (inactive)
23,CCOC(=O)c1cnc(SCC(=O)NCc2ccco2)nc1N,91.3% (inactive)

row,Compound,viability
1,CCCC(NS(=O)(=O)c1ccc(OC)cc1)C(=O)O (configuration not stated),104% (inactive)
2,O=C(CN1CCN(c2ncc(C(F)(F)F)cc2Cl)CC1)Nc1ccc2c(c1)OCO2,105% (inactive)
3,S=C1NC(c2ccccc2)=NCN1c1ccc(Br)cc1,88.9% (inactive)
4,COc1ccc(C)cc1S(=O)(=O)Nc1cccc(Cl)c1Cl,97.3% (inactive)
5,Cc1cc(C)nc(-n2nc(C)cc2NC(=O)c2ccc(Br)o2)n1,36.5% (active)
6,CCCC1(C(=O)OCC)NC(c2ccc(N(C)C)cc2)C2C(=O)N(c3ccc4c(c3)OCCO4)C(=O)C21 (configuration not stated),80% (inactive)
7,O=C(Nc1cccc(Cl)c1)Nc1nnc(-c2ccccc2)o1,70.9% (inactive)
8,Cc1noc(C)c1CSCC(=O)Nc1nc2ccc(Oc3ccccc3)cc2s1,76.8% (inactive)
9,O=S(=O)(NCC1OCCc2ccccc21)c1ccccc1 (configuration not stated),87.1% (inactive)
10,O=C(Cn1cnc2ccccc2c1=O)NCC1COc2ccccc2O1 (configuration not stated),104% (inactive)
11,CCOC(=O)C1=C(CSc2nnnn2C)N(C)C(=O)NC1c1ccccc1 (configuration not stated),93.1% (inactive)
12,Cc1cc(NC(=O)c2cc(-c3cccs3)on2)nn1Cc1ccc(Cl)cc1,26.1% (active)
13,COc1ccccc1NS(=O)(=O)N(C)C,104% (inactive)
14,COc1ccc(C(C#N)N2N=C(C)CC2(C)C)cc1 (configuration not stated),104% (inactive)
15,CC(C)(C)c1ccc(NC(=O)NCc2ccco2)cc1,39.5% (active)
16,Cc1ccsc1C(C(=O)NC1CCCCC1)N(C(=O)Cc1cccs1)C1CC1 (configuration not stated),25.5% (active)
17,CC1CCCC(C)N1CCCNC(=O)c1cc2c(=O)n(C)c3ccccc3c2n1C (configuration not stated),69.1% (inactive)
18,C=CCn1c(SCCOc2ccc(OC)cc2)nnc1C(NC(=O)c1ccc(OC)cc1)C(C)C (configuration not stated),64% (inactive)
19,COC(=O)c1cc(OC)ccc1-c1ccc(OC)cc1,29.3% (active)
20,COc1ccc(N2CCN(Cc3cc(=O)oc4ccc5ccccc5c34)CC2)cc1,71.9% (inactive)
21,OC(COc1ccc2ccccc2c1)Cn1cncn1 (configuration not stated),88.4% (inactive)
22,O=C(Nc1cc(-c2nn(CC(=O)N3CCCCC3)c(=O)c3ccccc23)ccc1N1CCOCC1)c1ccc(Cl)cc1,93.1% (inactive)
23,CCc1ccc(CNC(=O)C2CC(=O)N(CCc3ccc(C)cc3)C2)cc1 (configuration not stated),99.5% (inactive)

row,Compound,viability
1,O=S1(=O)C=C(SCCN2CCCC2)c2ccccc21,74.3% (inactive)
2,CC(C)CNC(=O)CC(c1ccccc1)c1c(O)ccc2ccccc12 (configuration not stated),92.8% (inactive)
3,Cc1nn(C)cc1CNC(=O)Nc1ccc(Cl)cc1,90.8% (inactive)
4,COc1ccc(-c2nnc(SCC(=O)c3ccco3)n2-c2ccccc2)cc1,91.9% (inactive)
5,O=C(NC1=NCCS1)c1ccc(Cl)s1,93.3% (inactive)
6,CCC1(C)Cc2c(sc3nc(SC)nc(N)c23)CO1 (configuration not stated),62.6% (inactive)
7,Cc1cccc(NC(=O)c2sc3nc4c(c(-c5ccco5)c3c2N)CCC4)c1,78.6% (inactive)
8,CCn1c2ccccc2c2cc(NC(=S)N3CCOCC3)ccc21,20.1% (active)
9,Cc1cc(NC(=O)CN2CCCC(C)C2)n(-c2nc3ccccc3s2)n1 (configuration not stated),62.1% (inactive)
10,COC(=O)C(NC(C)=O)(Nc1nc2c(s1)CCCC2)C(F)(F)F (configuration not stated),91.5% (inactive)
11,Cc1cc(NC(=O)Cn2nc(C(F)(F)F)c3c2CCCC3)no1,35.8% (active)
12,COc1ccc(-n2ncc3c(N4CCc5ccccc54)ncnc32)cc1,43.4% (inactive)
13,O=C(NCCOc1ccccc1)c1ccccc1,91.4% (inactive)
14,Cc1ccc(OC(=O)c2ccccc2C(=O)OCC(F)(F)C(F)F)cc1,99.1% (inactive)
15,Cc1cccc(NC(=O)CSc2nnc(NC(=O)CN3CCOCC3)s2)c1,79.3% (inactive)
16,O=C(Nc1ccc2c(c1)OCCO2)C(c1ccc(F)cc1)N1CCCCC1 (configuration not stated),99.9% (inactive)
17,COc1ccc(C(=O)Nc2nc(-c3ccc(S(=O)(=O)N4CCOCC4)cc3)cs2)cc1,58% (inactive)
18,CCC1(CC)Cc2ccccc2-c2nc3ccccc3c(=O)n21,88.7% (inactive)
19,CCCCc1nnc(NC(=O)CS(=O)(=O)Cc2ccccc2)s1,97% (inactive)
20,COc1cccc2sc(Nc3nc(C)c(C(C)=O)s3)nc12,32.5% (active)
21,CC(C)CCNC(=O)Cn1c(=O)oc2cc(S(=O)(=O)N3CC(C)CC(C)C3)ccc21 (configuration not stated),40.8% (inactive)
22,CCc1ccccc1NC(=O)CN(C)S(=O)(=O)c1ccc2c(c1)c(=O)n(C)c(=O)n2C,88.5% (inactive)
23,Cn1c(SCC(=O)NC2CCCCC2)nnc1-c1cc2ccccc2o1,91% (inactive)

row,Compound,viability
1,COc1ccc(C(=O)Nc2ccc(F)cc2F)cc1,94.2% (inactive)
2,CCC(C)NC(=O)c1ccccc1NC(=O)c1ccccc1N(C)S(C)(=O)=O (configuration not stated),108% (inactive)
3,O=C(CSc1nc2cc3c(cc2c(=O)n1CCC1=CCCCC1)OCO3)NCc1ccco1,36.1% (active)
4,CCCc1[nH]nc2c1C(c1ccc(OC(=O)c3ccco3)cc1)C(C#N)=C(N)O2 (configuration not stated),97.7% (inactive)
5,O=C(N/N=C/C=C/c1ccccc1)C1CC1(c1ccccc1)c1ccccc1 (configuration not stated),98.1% (inactive)
6,CC1(C)Cc2cccc(OCC(N)=O)c2O1,102% (inactive)
7,COc1cccc(OCC(=O)Nc2ccccc2C(N)=O)c1,85.5% (inactive)
8,CCOC(=O)N1CCN(C(c2cccnc2)c2ccc3cccnc3c2O)CC1 (configuration not stated),35.2% (active)
9,CC(C)OC(=O)CN1C(=O)c2ccccc2C1=O,98% (inactive)
10,Cc1cccc(NC(=O)Nc2cccc(Oc3c(F)c(F)c(F)c(F)c3F)c2)c1,8.13% (active)
11,O=C(COc1ccccc1)Nc1nonc1NC(=O)COc1ccccc1,93.3% (inactive)
12,COc1ccccc1NC(=O)/C=C/C(N)=O,2.11% (active)
13,Cc1cccc(NC(=O)N(Cc2cc3cc(C)cc(C)c3[nH]c2=O)CC2COCCO2)c1 (configuration not stated),47% (inactive)
14,CC(C)c1nc2oc3c(N4CCN(C)CC4)ncnc3c2c2c1CCC2,33.7% (active)
15,CCOC(=O)CSC1=C(C#N)C(c2ccco2)C(C(=O)OCc2ccccc2)=C(C)N1 (configuration not stated),22.2% (active)
16,COCCn1c(SCc2nnc(-c3ccc(OC)c(OC)c3)o2)nc2sc3c(c2c1=O)CCC3,51.5% (inactive)
17,CNc1nc(SC)nc(N(C#N)CC(=O)OC)n1,92.4% (inactive)
18,CCOC(=O)c1cccc(NC(=O)CN(c2ccc(C)cc2)S(=O)(=O)c2c(C)noc2C)c1,24% (active)
19,COCCCn1c2nc3ccccc3nc2c2c(=O)n(Cc3ccc(Cl)cc3)c(C)nc21,64.8% (inactive)
20,CCOC(=O)c1sc(C)c2c1NC(C)(c1cccc3ccccc13)NC2=O (configuration not stated),103% (inactive)
21,Cc1cc(C(=O)Nc2c(C)n(C)n(-c3ccccc3)c2=O)cs1,110% (inactive)
22,O=C(Nc1ccccc1C(=O)NCCCn1ccnc1)c1ccc(Cl)cc1Cl,75.6% (inactive)
23,CC(C)c1ccc(OCC(O)Cn2cnc3ccccc32)cc1 (configuration not stated),82.6% (inactive)
